# According to the supplement of paper PMC4466140:
# How the values were obtained:
# Assay in all cases: SPOT peptide array binding signal intensity (averaged, normalized) (arbitrary units (background-subtracted, floor 0; scale differs between SH3 domains)); higher = stronger binding of the SH3 domain to the peptide
# AgAbp1 = molecular target: AgAbp1
# In short: (§1)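 Spot intensities were captured after detection with anti-GST antibody, an HRP-linked anti-mouse secondary and luminol, and quantified with Genespotter. The probes were GST-fused SH3 domains from four yeast species, produced in E. coli BL21(DE3), purified on glutathione Sepharose and incubated at 10 μg/ml overnight at 4°C on cellulose-bound synthetic 15-mer peptides with cysteines replaced by serines. Binding signal is the normalized, background-subtracted spot intensity averaged over replicates, and its arbitrary units differ between domains.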
# AgBbc1 = molecular target: AgBbc1
# In short: as §1
# AgBem1-D1 = molecular target: AgBem1-D1
# In short: as §1
# AgBzz1-D1 = molecular target: AgBzz1-D1
# In short: as §1
# AgBzz1-D2 = molecular target: AgBzz1-D2
# In short: as §1
# AgCyk3 = molecular target: AgCyk3
# In short: as §1
# AgFus1 = molecular target: AgFus1
# In short: as §1
# AgHof1 = molecular target: AgHof1
# In short: as §1
# AgHse1 = molecular target: AgHse1
# In short: as §1
# AgLsb1 = molecular target: AgLsb1
# In short: as §1
# AgLsb4 = molecular target: AgLsb4
# In short: as §1
# AgMyo5 = molecular target: AgMyo5
# In short: as §1
# AgNbp2 = molecular target: AgNbp2
# In short: as §1
# AgRvs167 = molecular target: AgRvs167
# In short: as §1
# AgSho1 = molecular target: AgSho1
# In short: as §1
# AgSla1-D1-D2 = molecular target: AgSla1-D1-D2
# In short: as §1
# AgSla1-D3 = molecular target: AgSla1-D3
# In short: as §1
# CaAbp1-D1 = molecular target: CaAbp1-D1
# In short: as §1
# CaAbp1-D2 = molecular target: CaAbp1-D2
# In short: as §1
# CaBbc1 = molecular target: CaBbc1
# In short: as §1
# CaBem1-D1 = molecular target: CaBem1-D1
# In short: as §1
# CaBzz1-D1 = molecular target: CaBzz1-D1
# In short: as §1
# CaBzz1-D2 = molecular target: CaBzz1-D2
# In short: as §1
# CaCyk3 = molecular target: CaCyk3
# In short: as §1
# CaFus1 = molecular target: CaFus1
# In short: as §1
# CaHof1 = molecular target: CaHof1
# In short: as §1
# CaHse1 = molecular target: CaHse1
# In short: as §1
# CaLsb1 = molecular target: CaLsb1
# In short: as §1
# CaLsb4 = molecular target: CaLsb4
# In short: as §1
# CaMyo5 = molecular target: CaMyo5
# In short: as §1
# CaNbp2 = molecular target: CaNbp2
# In short: as §1
# CaRvs167 = molecular target: CaRvs167
# In short: as §1
# CaRvs167-3 = molecular target: CaRvs167-3
# In short: as §1
# CaSho1 = molecular target: CaSho1
# In short: as §1
# CaSla1-D1-D2 = molecular target: CaSla1-D1-D2
# In short: as §1
# CaSla1-D3 = molecular target: CaSla1-D3
# In short: as §1
# ScAbp1 = molecular target: ScAbp1
# In short: as §1
# ScBbc1 = molecular target: ScBbc1
# In short: as §1
# ScBem1-D1 = molecular target: ScBem1-D1
# In short: as §1
# ScBzz1-D1 = molecular target: ScBzz1-D1
# In short: as §1
# ScBzz1-D2 = molecular target: ScBzz1-D2
# In short: as §1
# ScCyk3 = molecular target: ScCyk3
# In short: as §1
# ScFus1 = molecular target: ScFus1
# In short: as §1
# ScHof1 = molecular target: ScHof1
# In short: as §1
# ScHse1 = molecular target: ScHse1
# In short: as §1
# ScLsb1 = molecular target: ScLsb1
# In short: as §1
# ScLsb2 = molecular target: ScLsb2
# In short: as §1
# ScLsb3 = molecular target: ScLsb3
# In short: as §1
# ScLsb4 = molecular target: ScLsb4
# In short: as §1
# ScMyo3 = molecular target: ScMyo3
# In short: as §1
# ScMyo5 = molecular target: ScMyo5
# In short: as §1
# ScNbp2 = molecular target: ScNbp2
# In short: as §1
# ScPex13 = molecular target: ScPex13
# In short: as §1
# ScRvs167 = molecular target: ScRvs167
# In short: as §1
# ScSho1 = molecular target: ScSho1
# In short: as §1
# ScSla1-D1-D2 = molecular target: ScSla1-D1-D2
# In short: as §1
# ScSla1-D3 = molecular target: ScSla1-D3
# In short: as §1
# SpAbp1-D1 = molecular target: SpAbp1-D1
# In short: as §1
# SpBbc1 = molecular target: SpBbc1
# In short: as §1
# SpBzz1-D1 = molecular target: SpBzz1-D1
# In short: as §1
binder,measurement,setting,value
IKKRNKIRLPSGSPE,SPOT peptide array binding signal intensity,AgAbp1,286
same,SPOT peptide array binding signal intensity,AgBbc1,23.8
same,SPOT peptide array binding signal intensity,AgBem1-D1,55
same,SPOT peptide array binding signal intensity,AgBzz1-D1,22
same,SPOT peptide array binding signal intensity,AgBzz1-D2,34.5
same,SPOT peptide array binding signal intensity,AgCyk3,7
same,SPOT peptide array binding signal intensity,AgFus1,279
same,SPOT peptide array binding signal intensity,AgHof1,52.5
same,SPOT peptide array binding signal intensity,AgHse1,766
same,SPOT peptide array binding signal intensity,AgLsb1,7
same,SPOT peptide array binding signal intensity,AgLsb4,97
same,SPOT peptide array binding signal intensity,AgMyo5,1.75
same,SPOT peptide array binding signal intensity,AgNbp2,202
same,SPOT peptide array binding signal intensity,AgRvs167,5.67
same,SPOT peptide array binding signal intensity,AgSho1,36
same,SPOT peptide array binding signal intensity,AgSla1-D1-D2,89
same,SPOT peptide array binding signal intensity,AgSla1-D3,7
same,SPOT peptide array binding signal intensity,CaAbp1-D1,1510
same,SPOT peptide array binding signal intensity,CaAbp1-D2,858
same,SPOT peptide array binding signal intensity,CaBbc1,94.2
same,SPOT peptide array binding signal intensity,CaBem1-D1,16
same,SPOT peptide array binding signal intensity,CaBzz1-D1,104
same,SPOT peptide array binding signal intensity,CaBzz1-D2,132
same,SPOT peptide array binding signal intensity,CaCyk3,17
same,SPOT peptide array binding signal intensity,CaFus1,615
same,SPOT peptide array binding signal intensity,CaHof1,1.25
same,SPOT peptide array binding signal intensity,CaHse1,38
same,SPOT peptide array binding signal intensity,CaLsb1,1.5
same,SPOT peptide array binding signal intensity,CaLsb4,79
same,SPOT peptide array binding signal intensity,CaMyo5,1.5
same,SPOT peptide array binding signal intensity,CaNbp2,271
same,SPOT peptide array binding signal intensity,CaRvs167,11.7
same,SPOT peptide array binding signal intensity,CaRvs167-3,67.2
same,SPOT peptide array binding signal intensity,CaSho1,506
same,SPOT peptide array binding signal intensity,CaSla1-D1-D2,30
same,SPOT peptide array binding signal intensity,CaSla1-D3,0.5
same,SPOT peptide array binding signal intensity,ScAbp1,39
same,SPOT peptide array binding signal intensity,ScBbc1,12.8
same,SPOT peptide array binding signal intensity,ScBem1-D1,62
same,SPOT peptide array binding signal intensity,ScBzz1-D1,20
same,SPOT peptide array binding signal intensity,ScBzz1-D2,15
same,SPOT peptide array binding signal intensity,ScCyk3,181
same,SPOT peptide array binding signal intensity,ScFus1,242
same,SPOT peptide array binding signal intensity,ScHof1,1.5
same,SPOT peptide array binding signal intensity,ScHse1,1420
same,SPOT peptide array binding signal intensity,ScLsb1,6.25
same,SPOT peptide array binding signal intensity,ScLsb2,11
same,SPOT peptide array binding signal intensity,ScLsb3,162
same,SPOT peptide array binding signal intensity,ScLsb4,13
same,SPOT peptide array binding signal intensity,ScMyo3,4
same,SPOT peptide array binding signal intensity,ScMyo5,6
same,SPOT peptide array binding signal intensity,ScNbp2,256
same,SPOT peptide array binding signal intensity,ScPex13,7.5
same,SPOT peptide array binding signal intensity,ScRvs167,33
same,SPOT peptide array binding signal intensity,ScSho1,681
same,SPOT peptide array binding signal intensity,ScSla1-D1-D2,362
same,SPOT peptide array binding signal intensity,ScSla1-D3,30
same,SPOT peptide array binding signal intensity,SpAbp1-D1,512
same,SPOT peptide array binding signal intensity,SpBbc1,2
same,SPOT peptide array binding signal intensity,SpBzz1-D1,122
